PfHsp40 yeast = rescue of PfHsp40-mediated yeast toxicity; S. cerevisiae expressing PfHsp40, growth rescue, ATP luminescence; growth rescue, % at 12.5 µM; hit rate 0.68% among 340,000; AID 504582; in the data active means growth rescue above about 28%, passing the limit was not always enough; inconclusive means no clear call, values can overlap the other calls;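 further: yeast W303a lacking pdr1 and pdr3 grown in galactose medium; growth measured after three days at 30 °C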
CCHF vOTU inh-1 = CCHFV vOTU protease inhibition | Pep-AMC fluorescence | hit rate 0.55% among 370,000 | inhibition, % at 11.5 µM
Mtb betalactam = beta-lactam sensitization of Mtb H37Rv; M. tuberculosis H37Rv growth with meropenem, percent inhibition; inhibition, % at 25 µM; hit rate 0.27% among 330,000; call rule not given here;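 further: growth measured after seven days incubation then overnight dye step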
RecA intein inh = Mtb RecA intein splicing inhibition; P9WHJ3; cell-free RecA intein splicing, fluorescence; inhibition, % (test concentration not listed); hit rate 0.75% among 290,000; AID 2221; in the data active means inhibition above about 30%; inconclusive means no clear call, values can overlap the other calls
Target sequence (P9WHJ3 whole entry, looked up): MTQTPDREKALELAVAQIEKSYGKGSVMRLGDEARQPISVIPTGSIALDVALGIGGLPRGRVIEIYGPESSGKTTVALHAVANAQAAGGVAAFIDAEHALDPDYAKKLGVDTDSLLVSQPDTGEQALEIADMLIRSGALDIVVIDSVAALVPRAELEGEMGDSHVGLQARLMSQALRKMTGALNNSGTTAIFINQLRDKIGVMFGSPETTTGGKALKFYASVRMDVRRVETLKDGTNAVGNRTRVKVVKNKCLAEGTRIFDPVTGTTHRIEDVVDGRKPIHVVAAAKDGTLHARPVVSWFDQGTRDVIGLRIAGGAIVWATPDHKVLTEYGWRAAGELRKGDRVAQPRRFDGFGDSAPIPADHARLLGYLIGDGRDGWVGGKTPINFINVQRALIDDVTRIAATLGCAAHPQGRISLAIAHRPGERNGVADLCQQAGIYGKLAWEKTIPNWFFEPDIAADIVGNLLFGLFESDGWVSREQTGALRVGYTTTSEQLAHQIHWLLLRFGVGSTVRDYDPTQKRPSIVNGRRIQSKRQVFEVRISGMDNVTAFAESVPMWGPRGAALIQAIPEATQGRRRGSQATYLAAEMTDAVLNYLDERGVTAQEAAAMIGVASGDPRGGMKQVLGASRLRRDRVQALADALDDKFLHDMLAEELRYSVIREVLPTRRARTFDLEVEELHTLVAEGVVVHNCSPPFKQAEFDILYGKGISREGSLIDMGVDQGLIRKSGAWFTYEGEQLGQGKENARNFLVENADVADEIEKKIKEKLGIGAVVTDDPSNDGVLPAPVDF
Mtb hypoxia rep = reduces hypoxia-regulated biosensor signal in M. tuberculosis; hit rate 0.1% among 300,000; fluorescence inhibition, % (test concentration not listed); M. tuberculosis hypoxia-regulated fluorescent reporter, fluorescence; in the data active means fluorescence inhibition mostly above about 23%, no sharp cut-off; inactive means mostly below about 17%
CCHF vOTU inh-2 = confirmation of CCHF virus vOTU protease inhibitors; AID 686976; inhibition, % at 11.5 µM; Recombinant CCHFV vOTU, Pep-AMC fluorescence; shares compounds with CCHF vOTU inh-1; hit rate 17% among 1,900
Numbers stand for hits; n = inactive; u = inconclusive; x = not tested or not shown. Compounds with a hit are over-represented: about 1.7% of the library has one in this group of screens. Unless noted, no stated cut-off is given here; in the data, active means inhibition above about 30%; inactive means the rest.

SMILES | PfHsp40 yeast | CCHF vOTU inh-1 | Mtb betalactam | RecA intein inh | Mtb hypoxia rep | CCHF vOTU inh-2
CCOC(=O)C1C(=O)CC(C)(O)C(C(=O)OCC)C1c1cccc(OC(F)(F)C(F)F)c1 (stereo unspecified) | n | n | n | n | n | x
O=C(OCc1nnc(-c2ccccc2)o1)c1ccc([N+](=O)[O-])s1 | u | 76.7 | n | x | n | 85.6
CCc1nnc(NS(=O)(=O)c2ccc(NC(=S)NC(=O)/C=C/c3ccccc3)cc2)s1 | n | n | n | n | n | x
CCOC(=O)C1=C(c2ccccc2)OC(N)=C(C#N)C1c1cccnc1 (stereo unspecified) | n | n | n | n | n | x
Oc1ccccc1OCc1nc2ccccc2s1 | n | n | n | n | n | x
Nn1cnnc1N/N=C/c1ccc(F)cc1 | n | 91.7 | n | n | x | n
CC(=O)NC(c1cccc(F)c1)c1nc(-c2cc(F)cc(Cl)c2)cs1 (stereo unspecified) | x | 36.3 | x | x | x | n
Cc1ccc(/C=N/Nc2nncn2N)cc1 | n | 87.2 | n | n | x | n
CCc1cccc(OCC(=O)Nc2ccc(C(=O)O)cc2NC(=O)COc2cccc(CC)c2)c1 | n | 33.5 | n | n | n | n
CCOC(=O)N=Nc1c2ccccc2c2nc3no[nH]c3nc12 | 115.8 | 58.5 | x | x | x | 85.7
COc1ccc(N2CCN(C(=O)CN3C(=O)NC(C)(c4ccc5ccccc5c4)C3=O)CC2)cc1 (stereo unspecified) | n | n | n | x | n | x
CC(/C=C/c1ccc2c(c1)OCO2)=NNC(=O)c1ccccc1 | x | x | x | x | n | x
CCCCCCCCN1C(=O)[C@@H](CC(=O)NCc2cccc(C(F)(F)F)c2)C[C@@]2(C(=O)OC)C1=C[C@H](COCc1ccccc1)O[C@@H]2C | x | 32.1 | x | x | x | n
Cc1ccc(NC(=O)C(c2ccccc2)N2CCN(CC(=O)N3CCOCC3)CC2)cc1 (stereo unspecified) | n | 33.6 | n | x | n | n
CC1CCc2cc(F)cc3c(=O)c(C(=O)O)cn1c23 (stereo unspecified) | n | 31.7 | n | n | n | n
COC(=O)C1=C(c2ccc(Cl)c(C(F)(F)F)c2)CC2CCC1N2C(=O)NCCO (stereo unspecified) | x | x | x | x | n | x
CCCCCCCCN1C(=O)[C@@H](CC(=O)NCCC(C)C)C[C@@]2(C(=O)OC)C1=C[C@H](COCc1ccccc1)O[C@@H]2C | x | 30.3 | x | x | x | n
O=C(Nc1ccc(C(=O)O)cc1)/C(=C\C=C\c1ccccc1)NC(=O)c1cccc(Br)c1 | n | 29.9 | n | n | n | n
CCOc1cc(C=NO)ccc1OCC(=O)Nc1cccc(C)c1 | x | x | x | x | n | x
CN1/C(=C\C=C2C(=O)NC(=O)NC2=O)C(C)(C)c2ccccc21 | n | 36.1 | n | n | n | 36.9
CC(=O)Oc1ccc2occ(C(=O)c3cccs3)c2c1 | n | n | n | n | n | x
COc1ccc(C2CC(=O)C=C(C#CC(C)(C)C)C2)cc1 (stereo unspecified) | x | x | x | x | n | x
CCOc1ccc(Br)cc1S(=O)(=O)Nc1cccc(S(=O)(=O)Nc2ccccc2C(=O)O)c1 | n | 30.0 | n | x | n | n
CC1(Cc2ccc(C(F)(F)F)o2)C(=O)Nc2cc(-c3ccc(F)cc3F)ccc21 (stereo unspecified) | x | 39.1 | x | x | x | n
COC(=O)C(NCc1cccc(CNC(C(=O)OC)c2ccccc2)c1)c1ccccc1 (stereo unspecified) | x | x | x | x | n | x
SMILES | PfHsp40 yeast | CCHF vOTU inh-1 | Mtb betalactam | RecA intein inh | Mtb hypoxia rep | CCHF vOTU inh-2
COc1ccc(OC)c(S(=O)(=O)N2CCC3(CC2)OCCN3S(=O)(=O)c2ccccc2)c1 | n | 34.1 | n | n | n | n
O=C(Cn1ncc2c3ccccc3n(Cc3ccc(F)cc3)c2c1=O)N1CCN(c2ncccn2)CC1 | n | 34.0 | n | n | n | n
O=C(NN=Cc1cccs1)c1cccs1 | x | x | x | x | n | x
Cc1ccc(F)c(S(=O)(=O)NC(=O)C2(C)CCN2C(=O)C2(c3ccc(Cl)cc3)CC2)c1 (stereo unspecified) | x | 30.3 | x | x | x | n
CCCCCCN1C[C@H](O)[C@@H](n2cc(-c3ccc(F)cc3)nn2)C[C@@H]1c1ccccc1 | x | 33.3 | x | x | x | n
CCCCCCCCN1C(=O)[C@@H](CC(=O)NCC2CCCCC2)C[C@@]2(C(=O)OC)C1=C[C@H](COCc1ccccc1)O[C@@H]2C | x | 31.1 | x | x | x | n
O=C(O)c1cc(Cl)ccc1-c1ccc(C=Cc2cc(C(F)(F)F)[nH]c(=O)n2)o1 | x | x | x | x | n | x
Cc1noc2ncnc(N3CCCC3)c12 | n | n | n | n | n | x
